The values below come from PubChem BioAssay.

A number with no mark means an inactive call. How the calls were made is not given here.

For this test, the target named is Pantothenate synthetase (Mycobacterium tuberculosis (strain ATCC 25618 / H37Rv)) (UniProt P9WIL5). Description: Recombinant Mtb pantothenate synthetase (PanC) inhibitors, coupled enzyme, confirmatory (AID 375).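 Further: 0% = full reaction with vehicle and 100% = no enzyme background.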 As to conditions: coupled enzyme assay; at 10 µM, active compounds read high.
Chain of Pantothenate synthetase (Mycobacterium tuberculosis (strain ATCC 25618 / H37Rv)) (P9WIL5 whole entry, looked up): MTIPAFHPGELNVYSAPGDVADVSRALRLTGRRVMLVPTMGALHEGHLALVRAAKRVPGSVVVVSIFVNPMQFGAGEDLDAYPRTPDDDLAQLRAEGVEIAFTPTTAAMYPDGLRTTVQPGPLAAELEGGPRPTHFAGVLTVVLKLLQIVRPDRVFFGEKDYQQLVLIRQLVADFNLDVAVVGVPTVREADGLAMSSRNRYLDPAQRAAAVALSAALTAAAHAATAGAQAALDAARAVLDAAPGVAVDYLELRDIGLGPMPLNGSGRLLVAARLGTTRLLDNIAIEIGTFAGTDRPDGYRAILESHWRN
With `CCCn1c(N2CCN(CC(=O)NCc3cccs3)CC2)nc2ccccc21`, the inhibition is 9%.
The result for `O=C1c2ccccc2C(Nc2cccnc2)N1Cc1ccccc1Cl` (centres undefined) reads 0%; that for `Nc1cc(=O)[nH]c(SCC(=O)Nc2ccc(Br)cc2)n1`, 2%; that for `COc1ccc(N2C(=O)CC(NC3CC3)C2=O)cc1` (centres undefined), 0%.
With `O=c1c[n+]([O-])c2ccccc2n1OCc1ccccn1`, the inhibition is 4%.
Consider `COc1cccc(NC(=O)C2CCN(c3ncccn3)CC2)c1`, for which the inhibition was 2%.
The result for `COC(=O)c1ccc2ncccc2c1` reads 0%; that for `N#Cc1cc2c(nc1SCC(=O)Nc1sc3c(c1C#N)CCC3)CCCCC2`, 0%.
Under `Cc1[nH]c2c(C)cccc2c(=O)c1Br` stands 0%; under `Cc1cccc(C)c1OCc1nnc(SCC(=O)Nc2ccccc2F)o1`, 0%.
With `COc1ccc(-c2noc(-c3ccccc3C(=O)Nc3cccnc3)n2)cc1OC`, the inhibition was 0%.
Take `Nc1nc(CSc2nc3ccccc3[nH]2)nc(N2CCOCC2)n1`: the inhibition was 4%.
In the case of `CCOC(=O)c1[nH]cc(-c2ccccc2)c1N1CCOCC1`, the inhibition is 0%.
For the compound `Cc1cc(Cl)ccc1OCC(=O)Nn1c(C)ccc1C`, the inhibition is 0%.
`O=C(CSc1nnc(-c2ccccn2)n1Cc1ccccc1)N1CCCC1`: the inhibition was 0%.
On to `COc1ccc(NC(=O)Nc2ccc(N3CCCC3=O)cc2)cc1OC`, for which the inhibition is 0%.
With `CC1(C)CC(=O)CC(=Nc2ccc(C(=O)O)cc2)C1`, the inhibition was 8%.
On to `NC(=O)CN1C(=O)C(O)(CC(=O)c2ccccc2O)c2ccccc21` (centres undefined), for which the inhibition was 0%.
The result for `Cc1cc(NCC2CCCO2)n2c(nc3ccccc32)c1C#N` (centres undefined) reads 1%; that for `COc1cc(C2c3c(oc4c(C)cc(C)cc4c3=O)C(=O)N2Cc2cccnc2)ccc1O` (centres undefined), 0%.
Under `COc1cc(CO)cc(-c2cc(CO)cc(OC)c2OC)c1OC` stands 0%.
As for `Cc1ccccc1-n1nnc2c(=O)oc3ccccc3c21`, the inhibition is 0%.
As for `Cc1noc(C)c1C(=O)OCC(=O)Nc1ccccc1C(=O)NC(C)c1ccccc1` (centres undefined), the inhibition was 14%.
With `Cc1cc(C)cc(-n2nnc(C(=O)NCc3ccco3)c2N)c1`, the inhibition was 0%.
For the compound `CCN(CC)c1nc(N(CC)CC)[nH]c(=O)n1`, the inhibition is 0%.
Regarding `O=C(CSc1nnnn1C1CCCCC1)N1CCc2ccccc21`, the inhibition is 0%.
As to `CC1=C(C(=O)NCc2ccco2)C2(CCC(C)CC2)OC1=O` (centres undefined), the inhibition was 4%.
For the compound `CCOC(=O)N1CCN(CCC(=O)c2ccc(Cl)cc2)CC1`, the inhibition is 2%.
Under `O=C(CCCN1C(=O)c2ccccc2C1=O)N1CCC(c2ccccc2)C1` (centres undefined) stands 4%; under `O=C1CCCCCC1C1(O)C(=O)Nc2ccccc21` (centres undefined), 7%.
On to `CC1CN(c2c3c(nc4ncnn24)CCCC3)CC(C)O1` (centres undefined), for which the inhibition was 2%.
Under `Cc1ccc(S(=O)(=O)N2CCCC2C(=O)OCc2ccco2)cc1` (centres undefined) stands 5%.
As for `CC(C)CNC(=O)c1c(N)n(/N=C/c2ccccn2)c2nc3ccccc3nc12`, the inhibition is 0%.
`COc1ccccc1-c1c(C)nn2c(C)c(C(C)=O)cnc12`: the inhibition is 3%.
Turning to `COC(=O)CCSCc1cn2cc(Cl)ccc2n1`, the inhibition is 0%.
As to `COc1cccc(NC(=O)c2ccco2)c1`, the inhibition is 0%.
As to `CCNC(=O)CC1C(=O)N(c2ccccc2)C(=O)N1CCC(C)C` (centres undefined), the inhibition is 0%.
The result for `Cc1ccc(Cn2ncc3c(NCCCN4CCOCC4)ncnc32)cc1` reads 8%; that for `CCOc1ccc2[nH]c(=O)c(CN(Cc3ccccc3)C(=O)N3CCCC3)cc2c1`, 6%.

What is called inhibition is the change of the read-out against control, counted positive when it falls.
